Activity calls are given as the source filed them. The calls were made as follows: active = hit-call score of the fitted dose curve at least 0.9, where 1 is the maximum; inactive = score below 0.9.
Legend:
[1] = biological target: Transcription factor E2F1 (Homo sapiens) (UniProt Q01094); experiment: ATG_E2F_CIS: Attagene CIS-FACTORIAL HepG2 Assay for human E2F Transcription Factor 1 (AID 2282935); details: HepG2 Attagene cis-reporter, E2F reporter RNA transcripts; actives raise or lower the signal
Transcription factor E2F1 (Homo sapiens), sequence (Q01094 whole entry, looked up): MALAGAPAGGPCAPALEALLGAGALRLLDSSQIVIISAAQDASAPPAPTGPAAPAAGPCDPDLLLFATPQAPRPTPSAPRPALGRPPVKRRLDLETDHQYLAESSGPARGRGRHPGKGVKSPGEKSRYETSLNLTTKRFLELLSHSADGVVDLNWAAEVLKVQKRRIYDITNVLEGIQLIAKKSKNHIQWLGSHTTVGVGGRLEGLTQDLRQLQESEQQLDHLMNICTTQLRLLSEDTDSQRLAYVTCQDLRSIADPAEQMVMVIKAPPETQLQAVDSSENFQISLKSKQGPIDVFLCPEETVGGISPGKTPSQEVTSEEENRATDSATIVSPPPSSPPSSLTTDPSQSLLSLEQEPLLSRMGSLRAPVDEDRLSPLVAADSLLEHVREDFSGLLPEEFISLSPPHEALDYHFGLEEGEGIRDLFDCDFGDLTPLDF
Method in brief: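 Gain or loss of reporter transcript, fitted against DMSO, reflects E2F1-driven transcription. Transiently transfected HepG2 dosed 24 h before RNA isolation. Quantified by fluorescent RT-PCR products separated by capillary electrophoresis.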

[2] = ATG_E_Box_CIS: Attagene CIS-FACTORIAL HepG2 Assay for human Enhancer Box (E-box) (AID 2282936); details: HepG2 E-box cis-reporter transcription, actives raise or lower the signal
Method in brief: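 E-box-driven reporter transcripts measured in transiently transfected HepG2 after 24 h exposure: RNA reverse-transcribed, PCR-amplified, fluorescently labelled, digested and resolved by capillary electrophoresis. Gain or loss relative to DMSO.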

[3] = ATG_M_61_CIS: Attagene CIS-FACTORIAL HepG2 Assay for M61 Transcription Factor (Internal Marker) (AID 2282937); details: HepG2 Attagene CIS-FACTORIAL M61 internal marker reporter; actives raise or lower the signal
Method in brief: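 Background-control endpoint: HepG2 cells with cis-regulated reporter constructs, 24 h exposure, reporter mRNA detected via fluorescent primer extension and capillary electrophoresis; values from bidirectional fitting with DMSO baseline.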

[4] = ATG_EGR_CIS: Attagene CIS-FACTORIAL HepG2 Assay for human Early Growth Response 1 (EGR1) (AID 2282938); details: HepG2 Attagene CIS-FACTORIAL EGR reporter mRNA; actives raise or lower the signal
Method in brief: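 Endpoint derived by bidirectional fitting versus DMSO vehicle. Method: cis-promoter reporter units transfected into HepG2, 24 h dosing, RNA isolation, RT-PCR with 6-FAM primer extension and HpaI digestion, then capillary electrophoresis fluorescence detection.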

[5] = ATG_M_19_CIS: Attagene CIS-FACTORIAL HepG2 Assay for M19 Transcription Factor (Internal Marker) (AID 2282939); details: HepG2 Attagene CIS-FACTORIAL M19 internal marker reporter; actives raise or lower the signal
Method in brief: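 Signals come from fluorescence of labelled reporter-specific PCR fragments resolved by capillary electrophoresis, following 24 h treatment of HepG2 cells transfected with cis-promoter reporter units; activity was fitted in both directions relative to DMSO.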

[6] = ATG_ERE_CIS: Attagene CIS-FACTORIAL HepG2 Assay for Estrogen Response Element (ERE) (AID 2282940); details: HepG2 ERE cis-reporter, Attagene RNA transcript; actives raise or lower the signal
Method in brief: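 Fluorescence of capillary-separated, FAM-labelled reporter cDNA fragments indicates reporter mRNA levels in HepG2 cells exposed to chemicals for 24 h. Transient transfection with cis-regulated units; data fitted in both directions against DMSO.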

[7] = ATG_Ets_CIS: Attagene CIS-FACTORIAL HepG2 Assay for human Erythroblast Transformation Specific (ETS) (AID 2282941); details: HepG2 ETS cis-reporter transcription, actives raise or lower the signal
Method in brief: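 RT-PCR/capillary electrophoresis fluorescence read-out of reporter mRNA; HepG2 transient multi-reporter transfection; 24 h compound exposure; gain or loss of signal fitted bidirectionally relative to DMSO.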

[8] = biological target: Hepatocyte nuclear factor 3-beta (Homo sapiens) (UniProt Q9Y261); experiment: ATG_FoxA2_CIS: Attagene CIS-FACTORIAL HepG2 Assay for human Forkhead box A2 (FOXA2) (AID 2282942); details: HepG2 cis-reporter transcription factor activity, 24 h; actives raise or lower the signal
Hepatocyte nuclear factor 3-beta (Homo sapiens), sequence (Q9Y261 whole entry, looked up): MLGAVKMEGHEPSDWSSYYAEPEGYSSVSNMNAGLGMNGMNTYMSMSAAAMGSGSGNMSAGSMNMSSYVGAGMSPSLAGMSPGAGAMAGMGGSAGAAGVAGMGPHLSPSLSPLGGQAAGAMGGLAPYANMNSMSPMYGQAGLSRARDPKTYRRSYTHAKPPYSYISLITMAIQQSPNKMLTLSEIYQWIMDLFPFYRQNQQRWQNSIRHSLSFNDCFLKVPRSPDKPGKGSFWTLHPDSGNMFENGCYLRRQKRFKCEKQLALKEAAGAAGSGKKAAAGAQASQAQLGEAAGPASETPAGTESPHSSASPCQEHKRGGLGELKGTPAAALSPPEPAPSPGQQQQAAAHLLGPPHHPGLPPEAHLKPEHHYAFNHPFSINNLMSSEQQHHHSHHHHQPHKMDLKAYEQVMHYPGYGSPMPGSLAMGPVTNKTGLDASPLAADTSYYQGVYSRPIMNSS
Method in brief: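 Measured: reporter mRNA induction or loss in HepG2 transiently carrying multiple cis-regulated reporter units, 24 h after dosing. Quantified by RT-PCR plus capillary electrophoresis, normalised to DMSO.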

[9] = ATG_FoxO_CIS: Attagene CIS-FACTORIAL HepG2 Assay for human Forkhead box O (FoxO) (AID 2282943); details: HepG2 Attagene cis-reporter, FoxO element, mRNA; actives raise or lower the signal
Method in brief: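 HepG2, transient MRTU transfection (cis element, endogenous TFs). Dose 24 h. TriZol RNA → oligo(dT) RT → PCR → 6-FAM primer extension → HpaI cut → CE. Gain/loss vs DMSO.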

[10] = ATG_GATA_CIS: Attagene CIS-FACTORIAL HepG2 Assay for human GATA Binding Protein (AID 2282944); details: HepG2 GATA cis-element reporter, Attagene multiplex mRNA; actives raise or lower the signal
Method in brief: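 After transfecting HepG2 cells with multiple cis-regulated reporter units, chemicals are dosed for 24 h; isolated RNA undergoes RT-PCR and fluorescent labeling before capillary electrophoresis, with activity expressed against DMSO.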

[11] = ATG_GLI_CIS: Attagene CIS-FACTORIAL HepG2 Assay for human Zinc Finger Protein GLI1 (AID 2282945); details: HepG2, Attagene cis-factorial reporter mRNA, GLI element; actives raise or lower the signal
Method in brief: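 Bidirectional curve fits relative to DMSO, using reporter mRNA levels from RT-PCR plus capillary electrophoresis. Cells were HepG2 transiently carrying cis-regulated reporter constructs, harvested 24 h after dosing.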

[12] = biological target: Bile acid receptor (Homo sapiens) (UniProt Q96RI1); experiment: ATG_IR1_CIS: Attagene CIS-FACTORIAL HepG2 Assay for human Nuclear Receptor Subfamily 1 Group H Member 4 (NR1H4), IR1 submotif (AID 2282946); details: IR1 reporter transcription, actives raise or lower the signal
Bile acid receptor (Homo sapiens), sequence (Q96RI1 whole entry, looked up): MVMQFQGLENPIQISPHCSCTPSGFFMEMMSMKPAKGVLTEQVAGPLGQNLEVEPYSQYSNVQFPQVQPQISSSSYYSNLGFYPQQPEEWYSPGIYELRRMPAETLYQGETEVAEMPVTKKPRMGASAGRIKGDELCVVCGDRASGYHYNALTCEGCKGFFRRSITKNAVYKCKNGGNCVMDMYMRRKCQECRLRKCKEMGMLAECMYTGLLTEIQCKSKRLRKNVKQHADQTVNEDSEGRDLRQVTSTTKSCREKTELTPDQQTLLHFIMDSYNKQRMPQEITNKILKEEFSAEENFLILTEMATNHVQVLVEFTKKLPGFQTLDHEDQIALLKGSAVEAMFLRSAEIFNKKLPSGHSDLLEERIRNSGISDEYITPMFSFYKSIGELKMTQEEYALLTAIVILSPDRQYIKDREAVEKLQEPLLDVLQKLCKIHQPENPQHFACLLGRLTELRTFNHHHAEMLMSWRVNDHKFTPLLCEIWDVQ
Method in brief: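 HepG2 cells transiently transfected with multiplexed cis-element reporter units read endogenous transcription factor activity. After 24 h compound exposure, reporter mRNA was quantified by RT-PCR, fluorescent labelling, HpaI digestion and capillary electrophoresis; bidirectional fitting versus DMSO baseline.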

[13] = ATG_ISRE_CIS: Attagene CIS-FACTORIAL HepG2 Assay for human Interferon Regulatory Factor 1 (IRF1) binding to an Interferon-Stimulated Response Element (ISRE) (AID 2282948); details: HepG2 ISRE cis-reporter (Attagene), mRNA transcription readout; actives raise or lower the signal
Method in brief: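 Read-out: fluorescent RT-PCR products resolved by capillary electrophoresis, reporting endogenous transcription factor activity via ISRE-driven reporter mRNA in transfected HepG2 cells dosed for 24 h; gain or loss fitted relative to DMSO.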

[14] = ATG_M_32_CIS: Attagene CIS-FACTORIAL HepG2 Assay for M32 Transcription Factor (Internal Marker) (AID 2282949); details: HepG2 Attagene cis-factorial M32 reporter, mRNA; actives raise or lower the signal;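 also: background control marker of the multiplexed CIS panel rather than a real target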
Method in brief: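 HepG2 transfectants (cis-regulated reporter transcription units) dosed 24 h. Reporter mRNA by RT-PCR plus CE, analysed as gain or loss relative to DMSO.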

[15] = ATG_M_06_CIS: Attagene CIS-FACTORIAL HepG2 Assay for M06 Transcription Factor (Internal Marker) (AID 2282950); details: HepG2 Attagene CIS-FACTORIAL M06 internal marker reporter; actives raise or lower the signal
Method in brief: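 HepG2 liver cells, 24 h exposure. Reporter transcripts from transfected cis-element constructs quantified by RT-PCR/capillary electrophoresis fluorescence. Bidirectional curve fit against DMSO.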

[16] = biological target: Hypoxia-inducible factor 1-alpha (Homo sapiens) (UniProt Q16665); experiment: ATG_HIF1a_CIS: Attagene CIS-FACTORIAL HepG2 Assay for human Hypoxia Inducible Factor 1 (HIF1A) (AID 2282951); details: HepG2 Attagene cis-factorial HIF1a reporter transcription; actives raise or lower the signal
Hypoxia-inducible factor 1-alpha (Homo sapiens), sequence (Q16665 whole entry, looked up): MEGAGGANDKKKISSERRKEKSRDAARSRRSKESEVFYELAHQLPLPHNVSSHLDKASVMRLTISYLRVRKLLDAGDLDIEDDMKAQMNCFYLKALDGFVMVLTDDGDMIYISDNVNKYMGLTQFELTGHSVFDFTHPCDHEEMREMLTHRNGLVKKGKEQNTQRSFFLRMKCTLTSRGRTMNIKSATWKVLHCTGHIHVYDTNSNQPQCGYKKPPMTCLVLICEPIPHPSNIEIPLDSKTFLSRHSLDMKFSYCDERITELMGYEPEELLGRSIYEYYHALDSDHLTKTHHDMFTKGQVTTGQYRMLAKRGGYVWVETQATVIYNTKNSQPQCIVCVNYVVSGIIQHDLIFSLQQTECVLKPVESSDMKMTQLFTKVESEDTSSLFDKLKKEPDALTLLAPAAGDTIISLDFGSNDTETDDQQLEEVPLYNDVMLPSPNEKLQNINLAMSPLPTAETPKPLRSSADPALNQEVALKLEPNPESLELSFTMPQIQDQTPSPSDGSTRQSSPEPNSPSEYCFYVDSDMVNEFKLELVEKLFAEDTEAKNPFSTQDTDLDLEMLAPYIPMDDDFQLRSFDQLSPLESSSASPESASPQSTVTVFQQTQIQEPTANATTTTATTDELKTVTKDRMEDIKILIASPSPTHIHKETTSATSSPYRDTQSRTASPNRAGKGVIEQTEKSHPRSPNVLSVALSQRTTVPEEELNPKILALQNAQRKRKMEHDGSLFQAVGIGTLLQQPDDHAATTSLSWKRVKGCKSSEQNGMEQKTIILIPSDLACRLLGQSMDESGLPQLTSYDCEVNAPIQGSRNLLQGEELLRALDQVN
Method in brief: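 Dosed 24 h, transfected HepG2 cells yielded total RNA whose reporter transcripts were RT-PCR-amplified and sized by capillary electrophoresis using fluorescent labelling; DMSO defined baseline, with gain and loss of signal both fitted.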

[17] = biological target: Hepatocyte nuclear factor 6 (Homo sapiens) (UniProt Q9UBC0); experiment: ATG_HNF6_CIS: Attagene CIS-FACTORIAL HepG2 Assay for human Hepatocyte Nuclear Factor 6 (HNF6) (AID 2282952); details: HepG2 Attagene cis-factorial HNF6 reporter transcription; actives raise or lower the signal
Hepatocyte nuclear factor 6 (Homo sapiens), sequence (Q9UBC0 whole entry, looked up, the tested form may be a part): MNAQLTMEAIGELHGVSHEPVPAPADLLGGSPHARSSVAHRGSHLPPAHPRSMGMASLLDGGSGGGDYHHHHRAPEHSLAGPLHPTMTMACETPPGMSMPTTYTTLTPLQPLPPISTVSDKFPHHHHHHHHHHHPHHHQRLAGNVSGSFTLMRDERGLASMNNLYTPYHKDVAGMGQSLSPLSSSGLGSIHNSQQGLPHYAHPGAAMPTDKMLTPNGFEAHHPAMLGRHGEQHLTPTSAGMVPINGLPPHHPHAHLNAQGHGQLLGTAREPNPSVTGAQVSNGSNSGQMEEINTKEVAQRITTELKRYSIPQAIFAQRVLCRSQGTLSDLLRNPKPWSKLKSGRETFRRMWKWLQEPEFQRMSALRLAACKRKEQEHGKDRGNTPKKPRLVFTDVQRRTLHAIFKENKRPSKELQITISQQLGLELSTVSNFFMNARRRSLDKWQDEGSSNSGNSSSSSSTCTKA
Method in brief: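 Readout: fluorescent reporter-transcript fragments resolved by capillary electrophoresis after RT-PCR, reflecting endogenous factor activity in transfected HepG2. Exposure 24 h. Gain or loss of signal fitted bidirectionally against DMSO.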

[18] = biological target: Heat shock factor protein 1 (Homo sapiens) (UniProt Q00613); experiment: ATG_HSE_CIS: Attagene CIS-FACTORIAL HepG2 Assay for human Heat Shock Transcription Factor 1 (HSE) (AID 2282953); details: HepG2 HSE cis-reporter, Attagene RNA transcription; actives raise or lower the signal
Heat shock factor protein 1 (Homo sapiens), sequence (Q00613 whole entry, looked up, the tested form may be a part): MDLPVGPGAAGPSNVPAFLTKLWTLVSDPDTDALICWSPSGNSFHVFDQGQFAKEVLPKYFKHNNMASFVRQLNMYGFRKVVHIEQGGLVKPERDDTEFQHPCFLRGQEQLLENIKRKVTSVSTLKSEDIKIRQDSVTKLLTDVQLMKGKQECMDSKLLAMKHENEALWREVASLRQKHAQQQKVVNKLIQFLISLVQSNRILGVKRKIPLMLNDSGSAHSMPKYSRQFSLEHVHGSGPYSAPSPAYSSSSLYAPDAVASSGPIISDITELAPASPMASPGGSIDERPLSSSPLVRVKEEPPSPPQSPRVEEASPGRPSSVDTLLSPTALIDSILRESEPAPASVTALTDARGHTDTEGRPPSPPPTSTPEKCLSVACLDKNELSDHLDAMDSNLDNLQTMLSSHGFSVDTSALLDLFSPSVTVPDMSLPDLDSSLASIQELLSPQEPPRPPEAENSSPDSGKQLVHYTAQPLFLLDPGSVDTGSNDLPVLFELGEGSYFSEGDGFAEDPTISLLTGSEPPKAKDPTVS
Method in brief: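 Endogenous transcription factor activity captured via cis-promoter reporter units transfected into HepG2; treatment lasted 24 h. Fluorescence intensity of reporter fragments analysed with bidirectional curve fitting, DMSO baseline.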

[19] = ATG_MRE_CIS: Attagene CIS-FACTORIAL HepG2 Assay for human Metal Responsive Element (MRE) (AID 2282954); details: HepG2 MRE cis-reporter transcription, Attagene multiplex; actives raise or lower the signal
Method in brief: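 Endogenous MRE-dependent transcription read as reporter mRNA in transiently transfected human HepG2 cells at 24 h. RNA reverse-transcribed, PCR-amplified, labelled and resolved by capillary electrophoresis; gain or loss relative to DMSO.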

[20] = ATG_GRE_CIS: Attagene CIS-FACTORIAL HepG2 Assay for human Glucocorticoid Response Elements (GRE) (AID 2282947); details: HepG2 GRE cis-reporter, Attagene multiplex mRNA; actives raise or lower the signal
Method in brief: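 Reporter transcripts read by RT-PCR with capillary electrophoresis fluorescence after a 24 h chemical exposure of HepG2 cells transiently transfected with multiple cis-element reporter units. Gain or loss fitted against DMSO.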

Measured: AC50

Clc1cccc(C(Cl)(Cl)Cl)n1
not listed: [20]
inactive: all other assays above

CCN(CC)c1nc(C)cc(OP(=S)(OC)OC)n1
active: [4] 50 µM | [6] 12.7 µM | [16] 50 µM | [19] 50 µM
not listed: [12]
inactive: all other assays above

CC(C)C1(C)N=C(c2ncccc2C(=O)O)NC1=O (configuration not stated)
inactive: all assays above

CC(C)=CC1C(C(=O)OCc2coc(Cc3ccccc3)c2)C1(C)C (configuration not stated)
active: [6] 13.1 µM | [19] 50 µM
inactive: all other assays above

CCNC(=O)NC(=O)C(C#N)=NOC
active: [6] 50 µM
inactive: all other assays above

N#Cc1c(Cl)cccc1Cl
not listed: [12]
inactive: all other assays above

COCC(C)N(C(=O)CCl)c1c(C)csc1C (configuration not stated)
inactive: all assays above

Reference: PubChem BioAssay (EPA / NIEHS)
